According to PubChem BioAssay AID1345082 (National Center for Advancing Translational Sciences (NCATS), 2018):
In all, about 94,000 compounds went through this assay and about 4,000 (4.3%) were called active. Another 29% or so got no clear call; they are omitted. This is one part of a sample in which actives are shown more often than they occur. Unmarked numbers belong to inactive results. Calls come from the whole dose curve; as a rule, active = well fitted inhibition curve with a large enough effect; inconclusive = small, poorly fitted or top-dose-only effect; inactive = no such curve, though single readings can be large or run the other way.

Assay: Cytotoxic Profiling in NIH 3T3 Cell Line of Diverse Libraries Using Quantitative High-Throughput Screening; note: nearly all actives have a fitted effect of over 55% in size
Details: NIH 3T3 viability, CellTiter-Glo ATP luminescence, 48-72 h; series mostly up to 96.7 µM; activity change, negative = cytotoxicity: at the top concentration
Procedure, shortened: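 NIH 3T3 cells at 400 cells/well received 23 nL of compound by pintool and were incubated 48 or 72 h at 37 °C. Viability was read as ATP-coupled CellTiter-Glo luminescence.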
% is set by controls: 0 for no effect and ±100 for the full control effect; potency is the fitted concentration of half-maximal effect.

Row | SMILES | activity change, negative = cytotoxicity | outcome | Potency
1 | O=C(NCCn1cnc2ccccc2c1=O)C1CC(=O)N(c2n[nH]c3ccccc23)C1 (centres undefined) | – | inactive | –
2 | O=C(c1cccn1C1CC1)N1C[C@H](CO)C[C@H](CN2CCCC2)C1 | -2.77% | – | –
3 | Cc1ccc(-c2cccc(CN3CCCC(NC(=O)c4ccc(Cl)cc4)C3)c2)cc1Cl (centres undefined) | -17.6% | – | –
4 | COCCNC(=O)[C@@H]1C[C@H](Oc2cccnc2)CN1C(=O)c1nccn1C | -8.07% | – | –
5 | CCC(CC)C(=O)NC1CCN(c2cnn(CCOC)c(=O)c2)CC1 | -18.5% | – | –
6 | O=C(NCCc1ccccc1)c1ccc2c(c1)OCCN(CCC(F)(F)F)C2 | -8.88% [at 138 µM] | – | –
7 | O=C(Nc1ccc2ncnc(N3CCCCC3)c2c1)c1ccc2c(c1)OCO2 | -20.6% | – | –
8 | COc1ccc(C(=O)N2CCC(C(=O)N3CCC(N4CCOCC4=O)CC3)CC2)cc1 | -10.2% | – | –
9 | CC(C)C(=O)N1CCC2(CC1)OC(=O)N(Cc1ccccc1F)C2(C)c1ccccc1 (centres undefined) | – | – | 44.7 µM (active)
10 | O=C(CN1CCC2(CC1)NC(=O)CC2C(=O)O)NCCc1ccc(F)cc1 (centres undefined) | -10.7% | – | –
11 | O=C(Nc1cc(F)ccc1F)N1CCC(Oc2ncccc2C(=O)N2CCCCC2)C1 (centres undefined) | -27.5% | – | –
12 | CC(C)(C)NC(=O)N1CCCC(c2nc(CCOCC3CCOCC3)no2)C1 (centres undefined) | – | inactive | –
13 | COc1cccc(NC(=O)c2c(OC)cc(=O)n3c2CCCC3)c1 | -8.97% | – | –
14 | O=C(NCc1cccnc1)C1CCCN(c2cnn(Cc3ccccc3)c(=O)c2)C1 (centres undefined) | -24.1% | – | –
15 | CC1(C)[C@H](Cc2cc(CCO)on2)C[C@@H]1NCC1CC1 | -0.442% [at 230 µM] | – | –
16 | CNC(=O)c1cc(C2CC2)nc2onc(C3CCCN(C(=O)OC)C3)c12 (centres undefined) | -20.4% | – | –
17 | COCCCNC(=O)N1CCC(Cc2noc(-c3ccncc3)n2)C1 (centres undefined) | -18.9% | – | –
18 | CCNC(=O)N[C@H]1[C@H](O)[C@@H](N(C)CCc2ccccn2)[C@@H]2OC[C@H]1O2 | 3.61% [at 174 µM] | – | –
19 | Cn1ncc2c(C(=O)NCc3cccnc3)cc(C(C)(C)C)nc21 | – | – | 44.7 µM (active)
20 | CC(=O)NC1CC2(CCN(C(=O)Cc3c[nH]c4ccccc34)CC2)c2ccccc21 (centres undefined) | -2.64% | – | –
21 | O=C(Nc1cccc(Cl)c1)[C@@H]1C[C@H](c2ccc(F)cc2)N([S+](=O)([O-])C2CC2)C1 | – | – | 79.4 µM (active)
22 | O=C(NC1CCC(n2cc(C(=O)N3CCCC3)nn2)CC1)C(c1ccccc1)C1CCCC1 (centres undefined) | -0.0895% | – | –
23 | Cc1cccc(C)c1NC(=O)N(C)CC1CCOCC1 | 1.98% | – | –
24 | O=C(Nc1ccsc1)N[C@H]1C[C@H]2C(=O)NC[C@@H](CCC(=O)N3CCC(O)CC3)N2C1 | -28.9% [at 174 µM] | – | –
25 | CCN1C(=O)CCN(C(=O)NCCCOC)CC12CCOCC2 | 2.65% | – | –

Row | SMILES | activity change, negative = cytotoxicity | outcome | Potency
26 | O=C1NC(=NC2CCCCC2)C2(CCCN([S+](=O)([O-])c3ccccc3)C2)N1c1cc(F)cc(F)c1 (centres undefined) | -18.3% | – | –
27 | COc1ccccc1C(=O)N1CCCN(CCc2ccccc2)c2ccccc21 | – | – | 31.6 µM (active)
28 | COC(=O)CNC(=O)NC1CCN(C(=O)N2CC3CC(C2)[C@H]2CCCC(=O)N2C3)CC1 (some centres undefined) | 4.02% | – | –
29 | Cn1ncc2c(C(=O)NCc3ccc(F)cc3)cc(-c3cccc(C(F)(F)F)c3)nc21 | -9.27% | – | –
30 | O=C(NC1CCN(c2cc(-c3ccc(F)cc3)[nH]n2)C1)c1cc2ccccc2[nH]1 (centres undefined) | – | – | 39.8 µM (active)
31 | CCCN1CCN(c2ccc(C(=O)N(C)Cc3ccc4ccccc4n3)cn2)CC1 | -1.06% | – | –
32 | C=CCN(C)C(=O)[C@@H](C)C1CC[C@@]2(C)Cc3sc(Nc4c(Cl)cccc4Cl)nc3[C@@H](C)[C@@H]2[C@H]1O (some centres undefined) | – | – | 44.7 µM (active)
33 | Cc1cc(C(=O)NCC(C)C)c2c(C3CCNC3)noc2n1 (centres undefined) | 2.92% [at 138 µM] | – | –
34 | CN1CCNc2nc(CNc3cccc(F)c3)n(Cc3ccccc3)c2C1=O | -38.3% [at 138 µM] | – | –
35 | CC(C)c1nc2c(c(-c3ccc(Cl)cc3)n1)CN(C(=O)c1ccccc1)CC2 | -19.8% | – | –
36 | COc1ccccc1-c1cc(C(=O)NCc2ccccn2)nn2cnnc12 | -25.9% | – | –
37 | O=C(NCCCc1ccccc1)C1CCc2nnc(-c3cccc(C(F)(F)F)c3)n21 (centres undefined) | -28.9% | – | –
38 | Cc1oc2ccn(Cc3ccccc3F)c(=O)c2c1C(=O)NCCCN1CCCCC1C (centres undefined) | – | – | 39.8 µM (active)
39 | CCn1c(=O)c2ccnn2c2ccc(C(=O)NCc3ccc(N4CCOCC4)cc3)cc21 | -27.2% | – | –
40 | O=C(c1cccnc1)N1CCC2(CCCN(C3CCOCC3)C2=O)C1 (centres undefined) | – | inactive | –
41 | O=C(NC1CCN(c2cc(-c3ccccc3)[nH]n2)CC1)c1cccs1 | -27.8% | – | –
42 | CCc1c(C)nn(CCNc2ncnc3c2c(C)nn3C)c1C | -25.9% | – | –
43 | COCCNC(=O)C[C@@H]1C[C@H]2O[C@H](CNC3CCN(C)CC3)[C@@H](O)[C@H]2O1 | -0.707% [at 174 µM] | – | –
44 | COc1ccc(CN[C@@H]2CCC[C@@H](C(=O)NCc3cc(C)on3)CC(=O)N(C)C2)cn1 | – | inactive [at 174 µM] | –
45 | CCCCOC(=O)N1CC(=O)N(Cc2ccco2)CC(O)C1 (centres undefined) | -33.4% | – | –
46 | COCCn1ncc(N2CCCC(CC(=O)NCc3cccc(C)c3)C2)cc1=O (centres undefined) | -3.89% | – | –
47 | O=C1CC(c2ccccc2)N(Cc2cn[nH]c2-c2ccc(F)cc2)CCCCCN1 (centres undefined) | – | – | 39.8 µM (active)
48 | COc1ccc(CNC(=O)c2c(C)sc3ccn(CC(C)C)c(=O)c23)cc1OC | -2.65% | – | –
49 | Cc1nc2c(c(-c3ccc(Cl)cc3)n1)CCN([S+](=O)([O-])c1c(C)noc1C)CC2 | – | inactive | –
